From the supplement of paper PMC10849652
Of roughly 8,800 targets only a part is listed; those with a hit were picked by preference. About 0.5% of all pairs of compound and target were hits.

Each target was assayed with C1=CC(=CC=C1C2=NC3=C(N2)C=C(C=C3)C(=O)N)OC4=CC=C(C=C4)Cl (assay: log2 fold change, soluble protein after heating vs DMSO (PISA); higher = thermal stabilisation; K562 lysate, 10 uM; active = over 0.2 and 3.5 SD of the protein, either way, in both replicates (recomputed)).
In short: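 Pellets of K562 cells were dounce-homogenised in PBS pH 7.4 with 1 mM MgCl2, and the crude extract was held at 1 mg/mL protein for a 30 min treatment with 10 μM compound. Aliquots were heated for 3 min over 48°C-58°C and pooled before NP-40 was added to 0.5% at 4°C. The supernatant from 21,000xg for 90 min was quantified by TMTpro 16plex LC-MS/MS with channel sums equalised. Values are reported from duplicates as log-two fold change in thermal stability relative to solvent controls.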

Sequence of UniProt Q9NSV4 (Q9NSV4 whole entry, looked up): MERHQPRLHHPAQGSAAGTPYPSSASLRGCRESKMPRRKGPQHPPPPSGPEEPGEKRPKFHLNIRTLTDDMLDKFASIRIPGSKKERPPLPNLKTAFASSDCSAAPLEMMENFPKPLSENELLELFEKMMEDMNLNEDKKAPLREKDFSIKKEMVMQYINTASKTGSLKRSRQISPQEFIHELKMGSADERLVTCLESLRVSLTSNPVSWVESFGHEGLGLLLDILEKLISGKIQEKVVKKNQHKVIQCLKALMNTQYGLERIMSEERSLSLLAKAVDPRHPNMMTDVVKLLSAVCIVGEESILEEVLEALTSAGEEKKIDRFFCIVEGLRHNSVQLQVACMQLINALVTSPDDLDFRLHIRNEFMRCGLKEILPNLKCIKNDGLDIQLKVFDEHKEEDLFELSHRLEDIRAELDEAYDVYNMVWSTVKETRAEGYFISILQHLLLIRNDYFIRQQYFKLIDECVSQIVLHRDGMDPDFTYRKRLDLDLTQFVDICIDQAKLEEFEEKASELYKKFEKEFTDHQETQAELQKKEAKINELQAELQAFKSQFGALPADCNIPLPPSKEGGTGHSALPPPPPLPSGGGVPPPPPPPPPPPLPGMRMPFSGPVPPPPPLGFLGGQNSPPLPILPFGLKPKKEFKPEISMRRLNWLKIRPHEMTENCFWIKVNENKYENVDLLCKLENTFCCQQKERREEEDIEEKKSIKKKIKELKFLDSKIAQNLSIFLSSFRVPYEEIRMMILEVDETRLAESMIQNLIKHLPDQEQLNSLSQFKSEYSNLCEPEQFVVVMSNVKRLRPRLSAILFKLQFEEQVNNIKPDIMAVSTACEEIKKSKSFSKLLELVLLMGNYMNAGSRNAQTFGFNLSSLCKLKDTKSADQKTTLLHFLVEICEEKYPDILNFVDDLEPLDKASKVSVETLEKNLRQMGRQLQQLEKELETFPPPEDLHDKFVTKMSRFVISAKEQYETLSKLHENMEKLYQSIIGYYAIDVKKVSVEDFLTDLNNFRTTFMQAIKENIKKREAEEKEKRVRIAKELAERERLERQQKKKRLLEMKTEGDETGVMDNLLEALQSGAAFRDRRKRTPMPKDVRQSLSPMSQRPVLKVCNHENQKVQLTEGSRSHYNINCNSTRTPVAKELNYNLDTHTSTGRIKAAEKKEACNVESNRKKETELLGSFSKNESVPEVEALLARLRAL
Sequence of UniProt O75208 (O75208 whole entry, looked up): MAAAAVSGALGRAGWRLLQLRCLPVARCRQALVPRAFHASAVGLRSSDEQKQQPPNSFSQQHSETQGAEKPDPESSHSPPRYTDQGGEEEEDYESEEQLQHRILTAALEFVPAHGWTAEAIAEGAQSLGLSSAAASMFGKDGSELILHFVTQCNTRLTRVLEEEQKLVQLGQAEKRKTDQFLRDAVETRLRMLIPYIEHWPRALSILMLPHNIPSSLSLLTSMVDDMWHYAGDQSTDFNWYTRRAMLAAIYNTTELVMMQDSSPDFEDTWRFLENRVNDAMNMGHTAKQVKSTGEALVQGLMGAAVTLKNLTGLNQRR
Sequence of UniProt P50570 (P50570 whole entry, looked up): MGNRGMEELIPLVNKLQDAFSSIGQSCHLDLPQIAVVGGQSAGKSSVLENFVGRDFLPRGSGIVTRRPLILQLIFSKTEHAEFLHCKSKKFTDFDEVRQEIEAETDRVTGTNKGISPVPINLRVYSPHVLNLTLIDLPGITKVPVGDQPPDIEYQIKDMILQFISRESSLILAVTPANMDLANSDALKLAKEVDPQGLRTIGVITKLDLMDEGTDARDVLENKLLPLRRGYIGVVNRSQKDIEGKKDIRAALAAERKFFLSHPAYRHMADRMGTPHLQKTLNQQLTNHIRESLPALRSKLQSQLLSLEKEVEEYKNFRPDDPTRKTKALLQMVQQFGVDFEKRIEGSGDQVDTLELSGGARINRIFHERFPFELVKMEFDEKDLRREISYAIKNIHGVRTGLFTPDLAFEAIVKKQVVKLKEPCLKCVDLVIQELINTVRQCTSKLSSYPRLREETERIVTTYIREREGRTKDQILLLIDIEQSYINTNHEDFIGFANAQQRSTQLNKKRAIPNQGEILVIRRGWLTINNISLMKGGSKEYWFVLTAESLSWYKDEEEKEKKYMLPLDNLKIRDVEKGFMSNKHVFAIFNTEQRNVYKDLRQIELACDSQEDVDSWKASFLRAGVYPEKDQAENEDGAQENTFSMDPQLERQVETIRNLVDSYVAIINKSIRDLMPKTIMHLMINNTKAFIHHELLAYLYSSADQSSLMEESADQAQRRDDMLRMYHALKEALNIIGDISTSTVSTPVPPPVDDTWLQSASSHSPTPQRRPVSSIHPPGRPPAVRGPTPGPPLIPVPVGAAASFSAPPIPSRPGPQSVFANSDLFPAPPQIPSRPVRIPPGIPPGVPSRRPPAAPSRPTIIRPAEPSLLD
Sequence of UniProt Q99766 (Q99766 whole entry, looked up): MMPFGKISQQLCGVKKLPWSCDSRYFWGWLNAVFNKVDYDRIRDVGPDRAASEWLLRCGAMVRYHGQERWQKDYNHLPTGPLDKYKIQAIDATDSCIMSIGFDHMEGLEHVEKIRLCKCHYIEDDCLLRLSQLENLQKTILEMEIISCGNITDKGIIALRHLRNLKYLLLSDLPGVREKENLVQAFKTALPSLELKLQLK
Sequence of UniProt P67870 (P67870 whole entry, looked up): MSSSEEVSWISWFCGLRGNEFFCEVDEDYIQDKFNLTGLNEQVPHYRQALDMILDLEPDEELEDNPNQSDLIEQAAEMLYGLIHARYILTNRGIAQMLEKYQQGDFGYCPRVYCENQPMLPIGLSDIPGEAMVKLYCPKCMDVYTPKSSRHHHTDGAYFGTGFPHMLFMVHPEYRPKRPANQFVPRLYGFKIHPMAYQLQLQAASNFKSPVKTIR
Sequence of UniProt P29373 (P29373 whole entry, looked up): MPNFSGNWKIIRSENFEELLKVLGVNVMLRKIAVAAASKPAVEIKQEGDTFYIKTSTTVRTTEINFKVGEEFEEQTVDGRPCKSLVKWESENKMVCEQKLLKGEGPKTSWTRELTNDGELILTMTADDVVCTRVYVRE
Sequence of UniProt Q8WUH1 (Q8WUH1 whole entry, looked up): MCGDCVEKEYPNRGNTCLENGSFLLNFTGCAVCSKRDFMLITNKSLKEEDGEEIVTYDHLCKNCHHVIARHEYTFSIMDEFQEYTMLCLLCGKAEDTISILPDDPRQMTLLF
Sequence of UniProt P09543 (P09543 whole entry, looked up): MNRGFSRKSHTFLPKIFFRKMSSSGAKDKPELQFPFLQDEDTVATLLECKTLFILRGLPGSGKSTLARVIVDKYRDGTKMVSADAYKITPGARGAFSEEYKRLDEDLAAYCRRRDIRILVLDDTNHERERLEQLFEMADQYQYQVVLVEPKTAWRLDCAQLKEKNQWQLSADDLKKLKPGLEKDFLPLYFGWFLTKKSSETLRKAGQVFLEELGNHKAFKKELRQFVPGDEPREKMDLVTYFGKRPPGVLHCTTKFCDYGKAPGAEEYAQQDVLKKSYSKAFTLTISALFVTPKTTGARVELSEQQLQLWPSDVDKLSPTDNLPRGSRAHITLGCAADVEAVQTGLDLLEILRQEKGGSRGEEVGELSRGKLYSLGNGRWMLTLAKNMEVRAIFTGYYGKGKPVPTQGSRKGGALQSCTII
Sequence of UniProt Q9BY43 (Q9BY43 whole entry, looked up): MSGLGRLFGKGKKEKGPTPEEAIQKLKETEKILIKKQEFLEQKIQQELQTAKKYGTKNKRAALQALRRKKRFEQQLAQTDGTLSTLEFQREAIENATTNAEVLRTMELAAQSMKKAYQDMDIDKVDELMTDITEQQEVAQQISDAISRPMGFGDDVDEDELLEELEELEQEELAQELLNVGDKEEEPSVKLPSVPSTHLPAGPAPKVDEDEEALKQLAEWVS
Sequence of UniProt P09622 (P09622 whole entry, looked up): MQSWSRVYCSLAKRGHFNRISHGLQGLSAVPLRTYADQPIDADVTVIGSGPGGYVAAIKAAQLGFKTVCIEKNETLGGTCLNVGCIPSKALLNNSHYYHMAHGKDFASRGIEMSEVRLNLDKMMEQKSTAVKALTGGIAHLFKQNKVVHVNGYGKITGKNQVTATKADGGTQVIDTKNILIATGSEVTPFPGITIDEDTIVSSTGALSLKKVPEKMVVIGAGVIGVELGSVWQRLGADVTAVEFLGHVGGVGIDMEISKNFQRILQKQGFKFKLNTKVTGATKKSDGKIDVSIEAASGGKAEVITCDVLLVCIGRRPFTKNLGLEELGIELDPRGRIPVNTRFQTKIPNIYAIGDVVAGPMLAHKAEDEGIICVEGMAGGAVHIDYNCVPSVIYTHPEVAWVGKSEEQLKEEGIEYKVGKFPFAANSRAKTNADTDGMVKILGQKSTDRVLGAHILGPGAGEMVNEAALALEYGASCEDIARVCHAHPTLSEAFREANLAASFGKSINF
Sequence of UniProt P61923 (P61923 whole entry, looked up): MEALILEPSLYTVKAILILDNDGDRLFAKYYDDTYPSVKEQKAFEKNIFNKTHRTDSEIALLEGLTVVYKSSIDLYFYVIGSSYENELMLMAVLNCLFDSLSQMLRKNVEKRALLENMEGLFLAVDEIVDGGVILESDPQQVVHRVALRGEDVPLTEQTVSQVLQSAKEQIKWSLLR
Sequence of UniProt O76075 (O76075 whole entry, looked up): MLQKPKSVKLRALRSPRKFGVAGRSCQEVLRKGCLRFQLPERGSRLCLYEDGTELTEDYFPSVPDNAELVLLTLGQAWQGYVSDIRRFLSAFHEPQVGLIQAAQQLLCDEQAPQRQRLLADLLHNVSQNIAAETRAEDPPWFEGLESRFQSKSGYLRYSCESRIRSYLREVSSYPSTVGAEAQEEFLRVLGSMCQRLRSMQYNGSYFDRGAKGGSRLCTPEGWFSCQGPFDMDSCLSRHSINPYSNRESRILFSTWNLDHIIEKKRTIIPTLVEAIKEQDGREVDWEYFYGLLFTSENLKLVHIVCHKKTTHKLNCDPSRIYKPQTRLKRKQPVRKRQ
Sequence of UniProt Q99828 (Q99828 whole entry, looked up): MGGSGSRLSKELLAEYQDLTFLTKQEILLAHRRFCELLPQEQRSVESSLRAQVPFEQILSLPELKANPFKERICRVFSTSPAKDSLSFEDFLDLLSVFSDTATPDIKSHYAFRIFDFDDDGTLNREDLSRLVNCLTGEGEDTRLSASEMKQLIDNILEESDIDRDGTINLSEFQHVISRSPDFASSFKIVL

Target | log2 fold change
CIB1 (UniProt Q99828) | 0.013 (inactive)
COL6A5 (UniProt A8TX70) | 0.02 (inactive)
DFFB (UniProt O76075) | 0.071 (inactive)
CSNK1G3 (UniProt Q9Y6M4) | 0.097 (inactive)
DNM2 (UniProt P50570) | 0.049 (inactive)
COPZ1 isoform 4 (UniProt P61923) | -0.05 (inactive)
DPH5 isoform 5 (UniProt Q9H2P9) | -0.025 (inactive)
COQ9 (UniProt O75208) | -0.001 (inactive)
DLD (UniProt P09622) | 0.022 (inactive)
CLP1 (UniProt Q92989) | -0.011 (inactive)
DMAC2L (UniProt Q99766) | -0.017 (inactive)
DOCK10 (UniProt Q96BY6) | -0.03 (inactive)
CIAO2A (UniProt Q9H5X1) | 0.03 (inactive)
DNAJC1 (UniProt Q96KC8) | -0.159 (inactive)
DIAPH3 (UniProt Q9NSV4) | -0.022 (inactive)
CNP (UniProt P09543) | 0.002 (inactive)
CHURC1 isoform 2 (UniProt Q8WUH1) | -0.021 (inactive)
CYCS (UniProt P99999) | -0.019 (inactive)
CSNK2B (UniProt P67870) | -0.039 (inactive)
DOCK8 (UniProt Q8NF50) | -0.016 (inactive)
CRABP2 (UniProt P29373) | -0.017 (inactive)
DENND6A (UniProt Q8IWF6) | 0.004 (inactive)
CHMP4A isoform 2 (UniProt Q9BY43) | 0.018 (inactive)
